Screens deposited in PubChem BioAssay by National Center for Advancing Translational Sciences (NCATS).
A selection: hits, their analogues and other compounds. The true share with any hit is near 8.2%.
MCF10A rerep: A quantitative high throughput screen for small molecules that induce DNA re-replication in MCF 10a normal breast cells; MCF 10A DNA re-replication, Hoechst nuclear intensity, 48 h; Potency, µM (doses to about 46.1 µM), inactives show at the highest dose activity, positive = re-replication, actives largely listed as activators; hit rate 2.9% among 350,000; note: % of control where 0% means no effect; nearly all actives have a fitted effect of over 50% in size
KB-3-1 tox: qHTS assay for MDR1-selective chemotherapeutics: Primary screen using the parental adenocarcinoma cell KB-3-1 | KB-3-1 viability, CellTiter-Glo ATP luminescence, 72 h | Potency, µM (series often up to 46.1 µM), hits mostly cytotoxic | hit rate 1.4% among 400,000 | AID 1347075, 2019; note: % is set by controls: 0 for no effect and ±100 for the full control effect; nearly all actives have a fitted effect of over 60% in size
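Parental KB-3-1 viability, qHTS format: 72 h compound exposure, 37 °C; CellTiter-Glo; media-only wells and DMSO plates as controls; concentration-effect fits on corrected data.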
ELG1 DNA repair: qHTS screen for small molecules that inhibit ELG1-dependent DNA repair in human embryonic kidney (HEK293T) cells expressing luciferase-tagged ELG1; HEK293T ELG1-luciferase reporter, luminescence, 16 h; DNA damage induced by 5-fluorouridine; Potency, µM (titrated, usually from 46.1 µM), without a hit: top-dose activity change, negative = inhibition, usual class: inhibitors; hit rate 2.3% among 330,000; AID 504467, 2011; note: % is set by controls: 0 for no effect and ±100 for the full control effect; nearly all actives have a fitted effect of over 55% in size
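Luminescence from the luciferase reporter, measured 30 min after ONE-Glo reagent at room temperature, was the read-out. Beforehand, 2,000 cells per well were exposed for 16 hr at 37 °C to 5-fluorouridine together with compound or vehicle.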
SW480 rereplic: A quantitative high throughput screen for small molecules that induce DNA re-replication in SW480 colon adenocarcinoma cells; Potency, µM (doses to about 46.1 µM), inactives show at the highest dose re-replication activation, hits mostly activators; SW480 DNA re-replication, Hoechst DNA content imaging, 48 h; hit rate 1.8% among 340,000; note: % of control where 0% means no effect; nearly all actives have a fitted effect of over 55% in size
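Readout is total intensity of Hoechst-stained nuclei, excited at 405 nm and collected at 500-530 nm. Compound treatment lasted 48 hr at 37 C in 5% CO2 before staining.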
KB-V1 cytotox: qHTS assay for MDR1-selective chemotherapeutics: Primary screen using the drug-selected MDR subline cells KB-V1; Potency, µM (titrated, usually from 46.1 µM), hits mostly cytotoxic; KB-V1 MDR cells viability, CellTiter-Glo, 72 h; hit rate 3.4% among 400,000; note: % is set by controls: 0 for no effect and ±100 for the full control effect; nearly all actives have a fitted effect of over 60% in size
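Drug-selected KB-V1 cells, grown in DMEM lacking phenol red with 10% FBS, receive compound titrations; after three days at 37 degrees C, surviving cell ATP is quantified by CellTiter-Glo luminescence and responses normalized and curve-fitted.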
Starred values were filed as active, the others as inactive; i = inactive; ? = inconclusive; . = no result shown. Calls come from the whole dose curve; as a rule, active = well fitted curve in the direction sought with a large enough effect; inconclusive = small, poorly fitted or top-dose-only effect, or another doubt; inactive = no such curve, though single readings can be large; an effect the other way counts as inactive or inconclusive. Potency is the fitted concentration of half-maximal effect.

SMILES	MCF10A rerep	KB-3-1 tox	ELG1 DNA repair	SW480 rereplic	KB-V1 cytotox
CCc1cccc(C)c1NC(=O)C1CCCN(S(=O)(=O)c2cccc3nsnc23)C1 (stereo unspecified)	.	i	.	.	i
Cc1cccc2cc(C#N)c(SCC(=O)N3CC(=O)Nc4ccccc43)nc12	0.65µM*	0.82µM*	?	7.3µM*	?
Cc1ccc(CNC(=O)C(=O)NCC2OCCN2S(=O)(=O)c2ccc(Cl)cc2)cc1 (stereo unspecified)	?	?	.	9%	?
Cc1ccc(C)c(N=Nc2ccc(O)c3ncccc23)c1	16µM*	i	?	5%	?
Cc1cc2nc(-c3ccc(SCC(=O)Nc4ccc(S(=O)(=O)NC5CC5)cc4)nc3)[nH]c2cc1C	21µM*	i	?	?	i
COc1ccc(-c2ccc(C(c3c(C)[nH][nH]c3=O)c3c(C)[nH][nH]c3=O)o2)c([N+](=O)[O-])c1	21µM*	?	?	?	?
CC1(C)CCN2CCC(C)(C)c3c(O)ccc1c32	13µM*	?	?	?	i
Cn1c(=O)c(C(=O)CCl)c(N)n(Cc2ccccc2)c1=O	0%	?	?	4%	i
O=[N+]([O-])c1ccc(N=Nc2c(O)[nH]c3ccc(F)cc23)cc1	7.3µM*	?	?	?	?
CCOC(=O)C(C)NC(=O)CCc1nnc2ccc(N3CCC(C)CC3)nn12 (stereo unspecified)	26µM*	i	6%	-11%	i
Cc1ccc(CNC(=O)c2ccc(N3CCCC3)c(NC(=O)Nc3ccc(F)c(Cl)c3)c2)cc1	.	i	.	.	i
CC(=O)Nc1cccc(-c2ccnc3c2CC(C)(C(=O)Nc2ccc(F)c(Cl)c2)O3)c1 (stereo unspecified)	.	?	.	.	21µM*
O=C(NCc1ccccc1F)C1CCCN1C(=O)Nc1ccc(Cl)cc1 (stereo unspecified)	0%	i	-15%	-44%	i
Cc1noc(C)c1COC(=O)c1ccccc1Sc1ccccc1C#N	4%	i	23µM*	-6%	?
COc1ccc2nc(C)cc(N/N=C/c3ccc(F)cc3)c2c1	23µM*	26µM*	?	16µM*	?
CCCCCNC(=O)C(C1CC1)n1c(=O)c(-c2ccccc2)nc2ccccc21 (stereo unspecified)	.	i	.	.	?
CC(=O)c1sc(NC(=O)CCS(=O)(=O)c2ccc(F)cc2)nc1C	.	i	.	.	i
COc1ccccc1NC(=O)Nc1ccc(-n2ccc(C(F)(F)F)n2)cc1	?	?	?	18%	?
Cc1ccc(C)c2sc(NC(=O)C3CC3)nc12	-3%	i	-6%	-4%	i
COc1ccc2cc(C3=CC(=O)CC(C)(C)C3=O)ccc2c1	.	i	.	.	i
CCOCCOC(=O)C1=C(C)Nc2ccc(C)cc2S1	-2%	i	?	0%	13µM*
COc1ccc(OC)c(-n2nnnc2SCC(=O)NCCc2ccccc2)c1	5.8µM*	i	-16%	7.3µM*	?
CCOC(=O)CSc1nc2cc(C(=O)OC)ccc2c(=O)n1CCN1CCOCC1	1%	i	-9%	-3%	16µM*
COc1ccccc1NC(=O)Cc1csc(NC(=S)Nc2ccccc2)n1	?	?	9%	2.6µM*	9.2µM*
FC(F)(F)c1cc(-c2ccc(Cl)cc2)nc(NCc2cccnc2)n1	16µM*	i	21µM*	?	?
SMILES	MCF10A rerep	KB-3-1 tox	ELG1 DNA repair	SW480 rereplic	KB-V1 cytotox
COc1cccc(-n2nnc3c(=O)n(Cc4ccccc4Cl)cnc32)c1	-2%	i	18%	-7%	18µM*
Cc1ccc(CSc2nnc(-c3cccs3)n2C)cc1	-14%	i	?	3%	i
COC(=O)c1cc([N+](=O)[O-])c(C)c(C)n1	.	i	.	.	i
Cn1c(CCNC(=O)c2ccco2)nc2cc(NC(=O)c3ccccc3)ccc21	-3%	i	?	0%	i
Cc1ccc([N+](=O)[O-])cc1NC(=O)CN(C(=O)c1ccc(Cl)cc1)C1CCCCC1	10%	?	0%	16%	23µM*
CN1C/C(=C/c2ccsc2)C(=O)/C(=C/c2ccsc2)C1	18µM*	?	?	3.3µM*	?
Cc1cccc(NC(=O)CCn2cnnn2)c1C	.	i	.	.	i
CCOC(=O)c1ccc(N2C(=O)c3n[nH]c(C)c3C2c2ccc(OC)cc2)cc1 (stereo unspecified)	?	i	?	-13%	5.2µM*
CN(C(=O)c1cccc(NC(=O)Cc2ccc(NC(=O)C3CCCN(C(=O)C4CCCCC4)C3)cc2)c1)C1CCC1 (stereo unspecified)	?	i	.	?	?
Cn1c(-c2ccc3c(c2)OCO3)cnc1NCc1cccc(Cl)c1	?	i	4%	1%	?
COc1cc(C(=O)/C=C/c2cccnc2)ccc1O	5.8µM*	?	?	16µM*	?
Cc1noc(-c2ccc(Cl)cc2)c1C(=O)O/N=C(\N)c1ccc(C(C)(C)C)cc1	?	?	?	-2%	18µM*
Cc1ccc(-c2nn(CC(=O)NCc3ccccc3)c3c2cnc2ccc(F)cc23)cc1C	.	i	.	.	i
COc1ccc(-c2csc(C3=C(O)CN(C(C)C)C3=N)n2)cc1OC	-5%	?	7%	8%	i
Cc1cccc(OCC(=O)Nc2ccc3c(c2)nc(CCN2CCN(c4ccccn4)CC2)n3C)c1	7%	i	15µM*	?	i
C[C@H](NC(=O)OC(C)(C)C)c1nnc(SCc2ccc(Cl)cc2Cl)o1	.	?	.	.	18µM*
O=C(Nc1ccccc1SC(=O)c1ccccc1)c1ccccc1	.	i	.	.	i
Cc1cccn2c(=O)c3cc(C(=O)NCC4CCCO4)c(=N)n(Cc4cccnc4)c3nc12 (stereo unspecified)	13µM*	i	-15%	9.2µM*	i
CCCCCCNC(=O)C(C#N)c1nc2ccccc2nc1N1CCCC1 (stereo unspecified)	13µM*	i	-1%	?	i
